# From PubChem BioAssay
# Activity calls are given as the source filed them.
# Legend:
# [1] = test system: Plasmodium falciparum Sir2 (PF13_0152, Sir2A); assay: pfSir2 binders on small-molecule microarrays, primary screen, biochemical, small-molecule microarray, 635 nm fluorescence (AID 1098); conditions: small-molecule microarray binding, fluorescence 635 nm; higher = more signal;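 note: score merges spot fluorescence intensity with its signal-to-noise ratio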
# [2] = small-molecule microarray binders of probe aDKK1, primary screen, biochemical, biotinylated probe, 635/667 nm fluorescence (AID 1099); conditions: higher = more signal;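 note: score merges 667nm spot fluorescence with signal to noise across triplicate slides; reference of the scale not given here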
# [3] = small-molecule microarray binders of probe aCHRDL2, primary screen, biochemical, biotinylated probe, 635/667 nm fluorescence (AID 1100); conditions: higher = more signal
# [4] = splicing luciferase reporter signal modulators, primary screen, spliceosome inhibition project, cell-based, HEK293, splice +/- reporter (AID 1101); conditions: luminescence, 24 h, higher = more signal, called active from +8 up or from −8 down;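 note: HEK293 cells carrying a splicing-competent luciferase reporter gene; test concentration not given here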
# [5] = target: Fibroblast growth factor 10 (Homo sapiens) (UniProt O15520); assay: FGF10 binders on small-molecule microarrays, primary screen, biochemical, small-molecule microarray, 635 nm fluorescence (AID 1102); conditions: FGF10 binding, fluorescence 635 nm, higher = more signal
# [6] = test system: glycogen synthase kinase-3 (GSK3A per assay name; protocol says GSK3B); assay: GSK3 binders on small-molecule microarrays, primary screen, biochemical, small-molecule microarray, 635 nm fluorescence, GSK3A (AID 1103); conditions: small-molecule microarray binding, fluorescence 635 nm; higher = more signal; note: the record names both GSK3A and GSK3B
# [7] = target: Epidermal growth factor receptor (Homo sapiens) (UniProt P00533); assay: EGFR binders on small-molecule microarrays, primary screen, biochemical, small-molecule microarray, 635 nm fluorescence (AID 1104); conditions: EGFR binding, higher = more signal;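 note: score merges 667 nm emission intensity with spot signal to noise over triplicate slides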
# [8] = target: Follistatin-related protein 3 (Homo sapiens) (UniProt O95633); assay: FSTL3 binders on small-molecule microarrays, primary screen, biochemical, small-molecule microarray, 635 nm fluorescence (AID 1105); conditions: FSTL3 binding, higher = more signal;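 note: score merges emission near 667 nm and signal to noise per printed spot across three slides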
# [9] = target: Dickkopf-related protein 1 (Homo sapiens) (UniProt O94907); assay: DKK1 binders on small-molecule microarrays, primary screen, biochemical, small-molecule microarray, 635 nm fluorescence scan (AID 1106); conditions: DKK1 binding, higher = more signal;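 note: score merges emission near 667 nm with signal to noise over three replicate slides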
# [10] = test system: Inhibin beta A chain (activin A); assay: INHBA (activin A) binders on microarrays, primary screen, biochemical, small-molecule microarray, 635 nm fluorescence scan (AID 1107); conditions: small-molecule microarray binding, higher = more signal;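 note: mouse activin A protein probed at 4.33 µg/mL on printed slides; score merges bound-protein fluorescence near 667 nm with spot signal-to-noise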
# Chain of Follistatin-related protein 3 (Homo sapiens) (O95633 whole entry, looked up): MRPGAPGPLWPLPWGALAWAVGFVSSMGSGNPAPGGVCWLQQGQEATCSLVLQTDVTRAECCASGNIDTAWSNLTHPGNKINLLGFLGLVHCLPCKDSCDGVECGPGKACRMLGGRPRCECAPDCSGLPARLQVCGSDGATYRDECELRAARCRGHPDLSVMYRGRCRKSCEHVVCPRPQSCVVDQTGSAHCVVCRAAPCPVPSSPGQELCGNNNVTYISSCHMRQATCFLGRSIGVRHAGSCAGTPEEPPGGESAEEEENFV
# Chain of Fibroblast growth factor 10 (Homo sapiens) (O15520 whole entry, looked up): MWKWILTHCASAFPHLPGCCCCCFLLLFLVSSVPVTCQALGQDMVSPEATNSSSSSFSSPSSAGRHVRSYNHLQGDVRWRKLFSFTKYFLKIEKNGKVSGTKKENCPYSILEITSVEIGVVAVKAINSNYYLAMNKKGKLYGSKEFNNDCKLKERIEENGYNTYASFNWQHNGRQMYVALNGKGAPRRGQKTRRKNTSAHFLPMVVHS
# Chain of Epidermal growth factor receptor (Homo sapiens) (P00533 whole entry, looked up): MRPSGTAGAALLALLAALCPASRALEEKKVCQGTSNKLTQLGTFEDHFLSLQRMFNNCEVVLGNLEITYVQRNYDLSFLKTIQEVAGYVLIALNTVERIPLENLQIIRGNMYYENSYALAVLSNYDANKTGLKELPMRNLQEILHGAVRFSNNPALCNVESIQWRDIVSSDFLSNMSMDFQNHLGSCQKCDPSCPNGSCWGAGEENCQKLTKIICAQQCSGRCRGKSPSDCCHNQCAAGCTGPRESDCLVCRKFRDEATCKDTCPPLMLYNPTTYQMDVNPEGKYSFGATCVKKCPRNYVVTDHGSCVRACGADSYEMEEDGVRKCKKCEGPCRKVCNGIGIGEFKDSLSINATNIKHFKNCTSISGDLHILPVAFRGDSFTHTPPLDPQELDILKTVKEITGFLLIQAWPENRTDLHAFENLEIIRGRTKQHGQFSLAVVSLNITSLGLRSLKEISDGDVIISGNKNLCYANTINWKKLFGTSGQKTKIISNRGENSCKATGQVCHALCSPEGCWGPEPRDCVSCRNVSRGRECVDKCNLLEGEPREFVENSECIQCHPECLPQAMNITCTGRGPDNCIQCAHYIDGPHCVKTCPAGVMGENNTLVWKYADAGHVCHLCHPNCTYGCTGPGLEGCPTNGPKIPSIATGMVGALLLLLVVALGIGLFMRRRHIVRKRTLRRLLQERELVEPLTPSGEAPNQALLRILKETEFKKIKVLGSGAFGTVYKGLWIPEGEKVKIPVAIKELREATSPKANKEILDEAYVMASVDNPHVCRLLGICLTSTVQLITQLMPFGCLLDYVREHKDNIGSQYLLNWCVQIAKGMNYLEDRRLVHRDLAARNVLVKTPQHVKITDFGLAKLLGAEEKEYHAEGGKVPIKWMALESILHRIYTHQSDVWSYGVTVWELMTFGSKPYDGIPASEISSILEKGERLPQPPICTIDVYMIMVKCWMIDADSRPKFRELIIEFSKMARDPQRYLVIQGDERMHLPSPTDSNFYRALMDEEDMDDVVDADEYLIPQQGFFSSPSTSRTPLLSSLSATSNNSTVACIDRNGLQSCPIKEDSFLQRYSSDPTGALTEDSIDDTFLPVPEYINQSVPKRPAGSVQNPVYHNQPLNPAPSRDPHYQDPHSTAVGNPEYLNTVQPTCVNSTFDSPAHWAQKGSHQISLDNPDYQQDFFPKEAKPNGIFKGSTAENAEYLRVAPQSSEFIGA
# Chain of Dickkopf-related protein 1 (Homo sapiens) (O94907 whole entry, looked up): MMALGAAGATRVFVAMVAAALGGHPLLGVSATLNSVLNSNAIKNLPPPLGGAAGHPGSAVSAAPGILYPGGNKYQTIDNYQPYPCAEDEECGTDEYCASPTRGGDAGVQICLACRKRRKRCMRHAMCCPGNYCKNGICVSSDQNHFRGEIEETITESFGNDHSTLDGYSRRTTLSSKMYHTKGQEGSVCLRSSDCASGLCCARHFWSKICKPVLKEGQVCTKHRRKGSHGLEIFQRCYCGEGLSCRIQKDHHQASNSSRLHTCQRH
SMILES,composite z-score [1],composite z-score [2],composite z-score [3],z-score [4],composite z-score [5],composite z-score [6],composite z-score [7],composite z-score [8],composite z-score [9],composite z-score [10]
C=C(CCCC)C(=O)CC[C@@H](OC(=O)c1ccccc1-c1ccccc1C(=O)O)c1ccc(OCCO)cc1,1.19,-0.0379,0.0075,0.962 (inactive),0.969,0.585,-0.181,0.668,0.55,1.42
CC#CC(=O)Oc1ccccc1C=CC(=O)OCC,0.743,-0.223,-0.226,-0.634 (inactive),-0.176,0.0939,0.27,0.104,-0.0092,0.321
C=CCNC(=O)[C@@H]1[C@H]2C(=O)O[C@H](c3ccccc3)[C@H](c3ccccc3)N2[C@H](c2ccc(O)cc2)[C@@]12C(=O)Nc1ccc(C#CCNC(N)=O)cc12,0.213,-0.3,0.778,0.788 (inactive),0.0464,-0.489,-0.219,-0.164,-0.732,-0.0122
CCC(CC)C(O)C1C=CC2C(=O)NC(=O)C2N1Nc1ccccn1 (stereo not given),0.259,0.572,-0.705,1.17 (inactive),0.269,0.291,0.384,0.584,0.816,1.29
CN(C)CCCC[C@@H]1NC(=O)[C@@H]2C[C@H](C(=O)NCCCCCCN)[C@H](c3cccc(OCCO)c3)N2C1=O,0.891,0.956,0.584,-0.502 (inactive),0.894,1.22,0.0249,0.0587,0.603,0.6
CO[C@H]1O[C@H](CO)[C@@H](OC(=O)Nc2cccc(F)c2)[C@H](OC(=O)Nc2ccccc2)[C@@H]1OC(=O)Nc1ccccc1,0.931,0.433,0.824,-1.24 (inactive),1.35,1.28,0.397,1.2,-0.259,0.489
COCCCNC(=O)[C@@]1(C)c2ccccc2C(=O)N(C(C)C)[C@H]1c1ccc(CO)cc1,0.572,0.174,0.343,-0.373 (inactive),0.555,0.497,0.517,0.861,0.888,0.531
CC(C)NC(=O)[C@@]1(C)c2ccccc2C(=O)N(Cc2cc(C(F)(F)F)cc(C(F)(F)F)c2)[C@H]1c1ccc(CO)cc1,1.2,0.0251,1.17,0.207 (inactive),-0.609,-0.589,-0.584,-1.13,-0.788,-0.0259
COC(=O)C(CC#Cc1ccc2c(c1)[C@]1(C(=O)N2)[C@H](C(=O)Nc2nc3ccccc3s2)[C@H]2C(=O)O[C@H](c3ccccc3)[C@H](c3ccccc3)N2[C@@H]1c1ccccc1OCCO)C(=O)OC,1.61,0.473,0.561,1.44 (inactive),0.904,1.24,0.282,0.701,0.193,0.303
CC(C)c1ccc(NN2C(C(O)c3ccc(B(O)O)cc3)C=CC3C(=O)N(c4ccccc4)C(=O)C32)cc1 (stereo not given),1.24,0.942,1.05,0.844 (inactive),1.11,1.25,-0.109,1.38,-0.381,0.849
COc1ccc([Si](C)(C)[C@H]2[C@H](CCO)O[C@@]3(C(=O)N(Cc4ccc(N(C=O)c5ccccc5)cc4)c4ccccc43)[C@@H]2C)cc1,-0.0179,-0.214,0.479,-1.07 (inactive),-0.697,-1.09,-0.969,-0.251,-0.36,0.213
CO[C@H]1O[C@H](CO)[C@@H](OC(=O)Nc2ccc(C(F)(F)F)cc2)[C@H](OC(=O)Nc2ccc3c(c2)OCO3)[C@@H]1OC(=O)Nc1ccc2c(c1)OCO2,1.06,0.346,0.284,-1.29 (inactive),1.41,1.2,0.587,0.527,0.711,0.543
CCCCCN1CC=CC23O[C@@H]4C=CCCOC(=O)C4[C@H]2C(=O)N(CCCCCO)[C@@H]3C1=O (stereo not given in full),-0.158,-0.287,0.249,-0.978 (inactive),-0.8,-0.299,-1.16,-1.15,-0.503,0.516
COC(=O)[C@@]1(Cc2ccccc2)[C@H]2c3cc(C(=O)N4CCCC4)n(Cc4ccc(S(C)(=O)=O)cc4)c3C[C@H]2CN1C(=O)c1ccccc1,0.525,1.52,1.03,-1.18 (inactive),0.387,1.18,0.679,0.94,0.222,1.3
CC[C@@H]1C=C(C(=O)O)[C@H](c2ccc(Br)cc2)N1S(=O)(=O)c1ccc(C)cc1,0.118,0.495,0.882,1.28 (inactive),0.102,0.268,0.444,0.563,-0.235,1.11
COCCCNC(=O)[C@@H]1c2ccccc2C(=O)N(Cc2ccccc2Cl)[C@H]1c1ccc(CO)cc1,0.471,0.167,0.199,0.5 (inactive),0.629,1.17,0.245,0.715,0.412,0.975
